Source: the supplement of paper PMC10849652
The full data set covers some 7,900 targets. This sample favours those with a hit. About 0.6% of all pairs of compound and target were hits.

How the values were obtained:
Assay in all cases: log2 fold change, soluble protein after heating vs DMSO (PISA); higher = thermal stabilisation; K562 cells, 10 uM, 30 min; active = over 0.2 and 3.5 SD of the protein, either way, in both replicates (recomputed)
[1] = compound: CC1=C(C=C(C=C1)NC(=O)C2=CC(=CC=C2)C(C)(C)C#N)NC3=CC4=C(C=C3)N=CN(C4=O)C
Summary of the method: (§1)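 Quantification of soluble protein used TMTpro 16plex LC-MS/MS, with channel sums equalised. Samples were the supernatant after 21,000xg for 90 min of pooled aliquots from K562 cells (2×10^6 cells/mL) treated with 10 μM compound for 30 min, heated for 3 min over 48°C-58°C, and extracted in PBS with 0.5% NP-40 at 4°C. Values, from duplicates, describe thermal stability against control samples on a log2 fold-change scale.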

[2] = compound: CC1=C(C=C(C=C1)NC(=O)C2=CC(=CC=C2)N(C)C)NC(=O)C3=CC=C(C=C3)O
Summary of the method: as §1

[3] = compound: CC1=CC=C(C=C1)SC2=C3C=C(SC3=CN=C2)C(=O)N
Summary of the method: as §1

[4] = compound: CC1=NC(=CC=C1)C2=C(N=C(N2)C(C)(C)C)C3=CC4=NC=CN=C4C=C3
Summary of the method: as §1

[5] = compound: CCCCN(Cc1ccc(C(=O)NO)cc1)C(=O)Nc1ccccc1 [Nexturastat A]
Summary of the method: as §1

[6] = compound: CCCS(=O)(=O)Nc1ccc(F)c(C(=O)c2c[nH]c3ncc(-c4ccc(Cl)cc4)cc23)c1F [vemurafenib]
Summary of the method: as §1

[7] = compound: CCCS(=O)(=O)Nc1ccc(F)c(C(=O)c2c[nH]c3ncc(Cl)cc23)c1F
Summary of the method: as §1

[8] = compound: CCCc1cc(C)[nH]c(=O)c1CNC(=O)c1cc(-c2ccnc(N3CCN(C)CC3)c2)cc2c1cnn2C(C)C
Summary of the method: as §1

[9] = compound: CCN(CC)Cc1ccc2cc(COC(=O)Nc3ccc(C(=O)NO)cc3)ccc2c1 [givinostat]
Summary of the method: as §1

[10] = compound: CCN(CCCOc1ccc2c(Nc3cc(CC(=O)Nc4cccc(F)c4)[nH]n3)ncnc2c1)CCOP(=O)(O)O [barasertib]
Summary of the method: as §1

[11] = compound: CC[C@@H]1C(=O)N(C)c2cnc(Nc3ccc(C(=O)NC4CCN(C)CC4)cc3OC)nc2N1C1CCCC1
Summary of the method: as §1

[12] = compound: CC[C@@H]1C(=O)N(C)c2cnc(Nc3ccc(C(=O)N[C@H]4CC[C@H](N5CCN(CC6CC6)CC5)CC4)cc3OC)nc2N1C(C)C [volasertib]
Summary of the method: as §1

[13] = compound: CC[C@H](C)N1C=C(C2=C(C=C(C=C21)C3=CN=C(C=C3)N4CCNCC4)C(=O)NCC5=C(C=C(NC5=O)C)C)C
Summary of the method: as §1

[14] = compound: CC[C@H](C)[C@@H](C(=O)N[C@@H]([C@@H](C)O)C(=O)N[C@@H](CC(C)C)C(=O)[C@]1(CO1)C)NC(=O)[C@H]([C@@H](C)CC)N(C)C(=O)C [epoxomicin]
Summary of the method: as §1

[15] = compound: CCn1c(C(=O)N(C2CC2)C2CC2)cc2c3c(ncn3C)c(Nc3cc(C)n(C)n3)nc21
Summary of the method: as §1

[16] = compound: CCn1cc(-c2ccnc3[nH]c(-c4cccc(CN(C)C)c4)cc23)c(-c2ccc(NC(=O)N(C)C)cc2)n1
Summary of the method: as §1

[17] = compound: CN(C)CC(=O)Nc1ccc2[nH]c(=O)c3ccccc3c2c1
Summary of the method: as §1

[18] = compound: CN(CCOC1=CC=C(C=C1)C[C@H]2C(=O)NC(=O)S2)C3=CC=CC=N3 (racemic) [rosiglitazone]
Summary of the method: as §1

[19] = compound: CN1C2=C(C3=C1C(=O)N(N=C3)CC4=CC(=CC=C4)N)SC(=C2)S(=O)C
Summary of the method: as §1

[20] = compound: CN1CCC(CNc2ccc3ncc(-c4cccc(OC(F)(F)F)c4)n3n2)CC1
Summary of the method: as §1

Measured: log2 fold change

COQ9 (UniProt O75208)
active: [5] -0.266
inactive: [1] 0.016 | [2] 0.045 | [3] 0.054 | [4] 0.064 | [6] 0.041 | [7] -0.004 | [8] -0.006 | [9] -0.006 | [10] 0.046 | [11] -0.04 | [12] -0.05 | [13] 0.001 | [14] -0.041 | [15] -0.022 | [16] 0.002 | [17] 0.018 | [18] 0.025 | [19] -0.057 | [20] -0.135

COQ7 (UniProt Q99807)
inactive: [1] 0.028 | [2] 0.086 | [3] 0.02 | [4] 0.018 | [5] -0.068 | [6] -0.002 | [7] -0.061 | [8] -0.034 | [9] -0.091 | [10] 0.023 | [11] -0.035 | [12] -0.009 | [13] -0.01 | [14] 0.013 | [15] -0.005 | [16] -0.041 | [17] -0.047 | [18] 0.038 | [19] 0.023 | [20] -0.05

CD81 (UniProt P60033)
UniProt P60033, sequence (P60033 whole entry, looked up): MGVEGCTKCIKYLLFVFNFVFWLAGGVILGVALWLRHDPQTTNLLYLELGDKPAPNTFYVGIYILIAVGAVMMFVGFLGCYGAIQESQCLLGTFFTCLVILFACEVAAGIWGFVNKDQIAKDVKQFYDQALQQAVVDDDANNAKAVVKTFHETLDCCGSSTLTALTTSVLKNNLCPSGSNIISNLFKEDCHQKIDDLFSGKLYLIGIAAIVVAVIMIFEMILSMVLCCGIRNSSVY
inactive: [1] 0.039 | [2] 0.112 | [3] 0.069 | [4] 0.054 | [5] -0.027 | [6] 0.156 | [7] -0.08 | [8] -0.06 | [9] 0.016 | [10] -0.008 | [12] 0.193 | [13] -0.06 | [14] 0.013 | [15] 0.058 | [16] -0.226 | [17] 0.098 | [18] 0.013 | [19] -0.139 | [20] 0.145
active: [11] 0.393

CCAR2 isoform 2 (UniProt Q8N163)
UniProt Q8N163, sequence (Q8N163 whole entry, looked up): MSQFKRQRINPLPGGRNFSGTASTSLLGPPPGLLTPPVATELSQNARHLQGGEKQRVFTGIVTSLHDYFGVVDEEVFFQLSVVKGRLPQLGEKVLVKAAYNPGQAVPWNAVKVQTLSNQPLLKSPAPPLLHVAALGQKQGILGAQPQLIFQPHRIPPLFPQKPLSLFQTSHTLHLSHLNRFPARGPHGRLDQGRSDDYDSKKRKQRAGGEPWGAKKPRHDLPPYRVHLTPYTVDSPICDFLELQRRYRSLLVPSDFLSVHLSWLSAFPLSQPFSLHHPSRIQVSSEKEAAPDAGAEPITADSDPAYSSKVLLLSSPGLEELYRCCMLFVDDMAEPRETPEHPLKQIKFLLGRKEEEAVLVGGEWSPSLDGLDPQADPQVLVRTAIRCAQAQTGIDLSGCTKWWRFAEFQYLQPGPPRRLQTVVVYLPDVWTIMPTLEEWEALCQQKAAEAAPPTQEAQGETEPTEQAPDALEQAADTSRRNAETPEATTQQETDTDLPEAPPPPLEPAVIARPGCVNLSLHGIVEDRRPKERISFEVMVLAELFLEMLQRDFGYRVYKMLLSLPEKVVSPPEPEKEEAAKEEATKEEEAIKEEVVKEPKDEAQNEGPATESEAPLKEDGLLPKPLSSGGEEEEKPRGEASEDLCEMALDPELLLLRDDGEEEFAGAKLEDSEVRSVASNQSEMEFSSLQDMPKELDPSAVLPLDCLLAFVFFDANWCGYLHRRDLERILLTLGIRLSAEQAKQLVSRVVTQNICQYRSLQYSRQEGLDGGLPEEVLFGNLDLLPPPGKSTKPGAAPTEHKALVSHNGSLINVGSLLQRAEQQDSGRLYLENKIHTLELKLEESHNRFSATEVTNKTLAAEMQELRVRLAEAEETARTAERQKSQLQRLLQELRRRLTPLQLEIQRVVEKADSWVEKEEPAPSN
inactive: [1] 0.032 | [2] -0.048 | [3] -0.017 | [4] 0.001 | [5] 0 | [6] 0.042 | [7] 0.05 | [8] 0.28 | [9] 0.144 | [10] 0.026 | [11] -0.08 | [13] 0.031 | [14] -0.018 | [15] -0.057 | [16] -0.025 | [17] 0.044 | [18] 0.047 | [19] 0.003 | [20] -0.145
active: [12] -0.343

CLPTM1L (UniProt Q96KA5)
UniProt Q96KA5, sequence (Q96KA5 whole entry, looked up): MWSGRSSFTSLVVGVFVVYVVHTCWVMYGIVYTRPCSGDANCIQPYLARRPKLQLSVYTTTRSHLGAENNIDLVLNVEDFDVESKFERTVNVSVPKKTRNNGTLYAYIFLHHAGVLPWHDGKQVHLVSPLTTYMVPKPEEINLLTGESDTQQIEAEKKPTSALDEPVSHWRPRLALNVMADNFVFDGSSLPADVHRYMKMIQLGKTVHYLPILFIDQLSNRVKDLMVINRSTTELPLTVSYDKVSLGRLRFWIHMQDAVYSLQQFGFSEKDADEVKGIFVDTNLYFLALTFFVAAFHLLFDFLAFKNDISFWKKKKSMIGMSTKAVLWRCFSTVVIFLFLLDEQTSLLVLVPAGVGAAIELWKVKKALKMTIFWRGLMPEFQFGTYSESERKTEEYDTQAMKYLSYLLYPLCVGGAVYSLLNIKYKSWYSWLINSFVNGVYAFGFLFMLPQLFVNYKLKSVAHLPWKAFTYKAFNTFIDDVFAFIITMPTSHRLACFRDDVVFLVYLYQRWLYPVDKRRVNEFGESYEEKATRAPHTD
inactive: [1] -0.014 | [2] 0.01 | [3] 0.03 | [4] 0.022 | [5] -0.032 | [6] 0.045 | [7] 0.016 | [8] -0.015 | [9] 0.009 | [10] 0.021 | [11] -0.067 | [12] -0.185 | [13] 0.005 | [14] 0.013 | [15] 0.009 | [16] -0.051 | [17] 0.023 | [18] 0.054 | [19] -0.023 | [20] -0.188

CRK (UniProt P46108)
UniProt P46108, sequence (P46108 whole entry, looked up): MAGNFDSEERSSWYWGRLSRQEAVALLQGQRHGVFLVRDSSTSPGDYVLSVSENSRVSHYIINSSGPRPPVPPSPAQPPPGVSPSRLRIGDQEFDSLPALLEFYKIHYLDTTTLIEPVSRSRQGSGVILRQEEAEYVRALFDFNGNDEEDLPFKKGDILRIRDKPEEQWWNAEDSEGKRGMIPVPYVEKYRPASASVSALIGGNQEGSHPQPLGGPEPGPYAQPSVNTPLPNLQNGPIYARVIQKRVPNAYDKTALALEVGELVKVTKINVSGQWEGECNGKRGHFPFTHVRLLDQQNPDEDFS
inactive: [2] -0.019 | [3] 0.015 | [4] 0.091 | [5] -0.006 | [6] 0.048 | [7] 0.009 | [8] -0.008 | [9] 0.002 | [10] 0.046 | [11] -0.059 | [12] -0.085 | [13] 0.005 | [14] 0.026 | [15] 0.002 | [16] -0.039 | [17] 0.002 | [18] 0.033 | [19] -0.028 | [20] -0.022
active: [1] -0.814

CLASP2 isoform 3 (UniProt O75122)
inactive: [1] -0.032 | [2] -0.01 | [3] 0.013 | [4] 0.012 | [5] -0.006 | [6] 0.089 | [7] 0.061 | [8] 0.029 | [9] 0.013 | [10] 0.066 | [11] -0.175 | [13] 0.054 | [14] 0.034 | [15] -0.087 | [16] -0.024 | [17] 0.051 | [18] 0.038 | [19] 0
active: [12] -0.326 | [20] -0.227

CALB1 (UniProt P05937)
UniProt P05937, sequence (P05937 whole entry, looked up): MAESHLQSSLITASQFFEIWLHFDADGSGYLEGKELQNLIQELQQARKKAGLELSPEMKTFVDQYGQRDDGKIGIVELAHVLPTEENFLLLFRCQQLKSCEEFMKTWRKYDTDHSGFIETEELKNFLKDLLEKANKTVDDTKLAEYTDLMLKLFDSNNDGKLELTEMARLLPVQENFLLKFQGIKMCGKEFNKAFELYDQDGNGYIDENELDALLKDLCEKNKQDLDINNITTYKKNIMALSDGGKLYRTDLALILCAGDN
inactive: [1] -0.004 | [2] 0.032 | [3] 0.027 | [4] 0.042 | [5] -0.023 | [6] 0.057 | [7] 0.019 | [8] 0.011 | [9] -0.031 | [10] 0.037 | [11] -0.123 | [12] -0.092 | [13] -0.007 | [14] 0.043 | [15] 0.003 | [16] 0.05 | [17] 0.016 | [18] 0.027 | [19] -0.039
active: [20] -0.282

CNTN4 (UniProt Q8IWV2)
UniProt Q8IWV2, sequence (Q8IWV2 whole entry, looked up): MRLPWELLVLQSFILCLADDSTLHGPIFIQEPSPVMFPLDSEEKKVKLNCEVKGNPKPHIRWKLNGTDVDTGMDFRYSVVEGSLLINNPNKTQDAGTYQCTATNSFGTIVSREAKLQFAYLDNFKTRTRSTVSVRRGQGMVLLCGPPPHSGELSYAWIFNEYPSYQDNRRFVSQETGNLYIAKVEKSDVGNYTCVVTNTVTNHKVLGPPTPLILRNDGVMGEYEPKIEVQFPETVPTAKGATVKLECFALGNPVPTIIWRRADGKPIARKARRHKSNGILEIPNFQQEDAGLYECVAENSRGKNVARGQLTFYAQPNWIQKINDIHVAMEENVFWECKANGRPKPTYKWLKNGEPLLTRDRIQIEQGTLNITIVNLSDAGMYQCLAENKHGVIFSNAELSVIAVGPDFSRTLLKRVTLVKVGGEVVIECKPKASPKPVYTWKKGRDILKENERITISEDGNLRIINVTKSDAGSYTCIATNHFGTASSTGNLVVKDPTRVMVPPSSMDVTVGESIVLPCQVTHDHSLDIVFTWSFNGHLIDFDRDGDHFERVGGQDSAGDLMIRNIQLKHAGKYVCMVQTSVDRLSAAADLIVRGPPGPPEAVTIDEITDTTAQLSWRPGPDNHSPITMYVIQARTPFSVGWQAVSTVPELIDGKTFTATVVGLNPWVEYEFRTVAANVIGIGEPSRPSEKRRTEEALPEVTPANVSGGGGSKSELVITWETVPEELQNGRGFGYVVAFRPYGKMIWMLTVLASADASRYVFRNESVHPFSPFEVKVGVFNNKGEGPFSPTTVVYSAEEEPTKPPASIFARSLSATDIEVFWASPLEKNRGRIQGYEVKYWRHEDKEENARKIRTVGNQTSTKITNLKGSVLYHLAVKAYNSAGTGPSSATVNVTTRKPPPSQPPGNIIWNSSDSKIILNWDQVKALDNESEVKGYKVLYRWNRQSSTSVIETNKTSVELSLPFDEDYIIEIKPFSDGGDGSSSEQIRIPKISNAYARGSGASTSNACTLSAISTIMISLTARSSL
inactive: [1] -0.053 | [2] 0 | [3] 0.035 | [4] -0.244 | [5] 0.342 | [6] -0.038 | [7] 0.058 | [8] 0.364 | [9] 0.278 | [10] 0.055 | [11] -0.016 | [12] -0.14 | [13] -0.084 | [14] 0.149 | [15] -0.208 | [16] -0.157 | [17] 0 | [18] -0.021 | [19] -0.077 | [20] -0.102

CCDC9 (UniProt Q9Y3X0)
inactive: [1] -0.042 | [2] 0.007 | [3] 0.019 | [4] 0.055 | [5] 0.119 | [6] -0.007 | [7] -0.009 | [8] -0.004 | [9] -0.069 | [10] 0.021 | [11] 0.081 | [12] 0.127 | [13] -0.051 | [14] -0.018 | [15] 0.032 | [16] 0.051 | [17] 0.002 | [18] 0.021 | [19] 0.025 | [20] 0.009

CCNB1 (UniProt P14635)
inactive: [1] 0.021 | [2] -0.043 | [3] 0.011 | [4] 0 | [5] 0.017 | [6] 0.03 | [7] 0.008 | [8] -0.033 | [9] 0.007 | [10] -0.007 | [11] 0.023 | [12] 0.026 | [13] -0.027 | [14] 0.083 | [15] -0.007 | [16] -0.004 | [17] 0.012 | [18] 0.017 | [19] -0.043 | [20] -0.032

CLCN3 isoform 2 (UniProt P51790)
UniProt P51790, sequence (P51790 whole entry, looked up): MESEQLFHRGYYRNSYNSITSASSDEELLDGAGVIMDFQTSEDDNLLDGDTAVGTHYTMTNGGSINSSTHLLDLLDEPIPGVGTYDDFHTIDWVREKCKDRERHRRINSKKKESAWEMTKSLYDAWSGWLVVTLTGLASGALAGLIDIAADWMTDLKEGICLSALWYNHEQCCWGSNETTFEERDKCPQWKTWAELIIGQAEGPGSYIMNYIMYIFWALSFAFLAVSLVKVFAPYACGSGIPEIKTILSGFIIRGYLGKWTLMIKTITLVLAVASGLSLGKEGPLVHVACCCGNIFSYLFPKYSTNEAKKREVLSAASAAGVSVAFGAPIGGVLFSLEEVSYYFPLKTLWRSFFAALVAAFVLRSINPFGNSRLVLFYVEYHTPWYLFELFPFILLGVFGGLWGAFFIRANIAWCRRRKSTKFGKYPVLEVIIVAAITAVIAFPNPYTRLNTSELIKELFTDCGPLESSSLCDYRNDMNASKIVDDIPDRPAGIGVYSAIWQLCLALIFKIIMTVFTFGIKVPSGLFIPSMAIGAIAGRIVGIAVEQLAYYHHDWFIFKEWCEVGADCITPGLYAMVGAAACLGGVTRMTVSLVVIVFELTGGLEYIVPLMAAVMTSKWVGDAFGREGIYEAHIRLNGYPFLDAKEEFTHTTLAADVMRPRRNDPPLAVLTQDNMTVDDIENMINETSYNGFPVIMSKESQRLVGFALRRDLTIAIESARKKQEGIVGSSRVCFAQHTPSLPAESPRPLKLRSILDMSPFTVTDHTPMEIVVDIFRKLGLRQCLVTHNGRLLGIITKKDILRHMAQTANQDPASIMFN
inactive: [1] -0.055 | [2] 0.002 | [3] 0.008 | [4] 0.061 | [5] -0.026 | [6] 0 | [7] 0.03 | [8] -0.023 | [9] 0.029 | [10] -0.006 | [11] -0.047 | [12] -0.113 | [13] 0.026 | [14] 0.003 | [15] 0.018 | [16] -0.032 | [17] 0.024 | [18] 0.001 | [19] -0.028 | [20] -0.079

CLSPN (UniProt Q9HAW4)
inactive: [1] -0.048 | [2] 0.003 | [3] -0.025 | [4] -0.035 | [5] 0.006 | [6] 0.041 | [7] 0 | [8] -0.012 | [9] -0.032 | [10] 0.006 | [11] -0.017 | [12] -0.159 | [13] -0.019 | [14] 0.037 | [15] 0.062 | [16] 0.031 | [17] -0.048 | [18] -0.016 | [19] 0.04 | [20] -0.02

COMMD2 (UniProt Q86X83)
UniProt Q86X83, sequence (Q86X83 whole entry, looked up): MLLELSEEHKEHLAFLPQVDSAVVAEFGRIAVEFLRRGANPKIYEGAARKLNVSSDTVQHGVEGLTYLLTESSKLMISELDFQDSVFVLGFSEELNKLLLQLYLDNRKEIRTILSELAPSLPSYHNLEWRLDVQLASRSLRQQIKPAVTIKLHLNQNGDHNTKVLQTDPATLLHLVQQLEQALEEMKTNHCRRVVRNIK
inactive: [1] -0.014 | [2] -0.051 | [3] 0.007 | [4] 0.035 | [5] 0.022 | [6] 0.023 | [7] 0.159 | [8] 0.019 | [9] 0.11 | [10] 0.053 | [11] -0.004 | [12] -0.264 | [13] 0.07 | [14] -0.088 | [15] -0.022 | [16] -0.005 | [17] -0.108 | [18] 0.134 | [19] 0 | [20] -0.209

CALCOCO2 isoform 4 (UniProt Q13137)
inactive: [1] -0.005 | [2] -0.008 | [3] 0.006 | [4] 0.012 | [5] 0.019 | [6] 0.012 | [7] -0.037 | [8] -0.052 | [9] 0 | [10] 0.022 | [13] -0.024 | [14] 0.035 | [15] 0.089 | [16] 0.059 | [17] 0.01 | [18] 0 | [19] 0.055 | [20] -0.149
active: [11] -0.634 | [12] -0.471

CDK5RAP1 (UniProt Q96SZ6)
UniProt Q96SZ6, sequence (Q96SZ6 whole entry, looked up): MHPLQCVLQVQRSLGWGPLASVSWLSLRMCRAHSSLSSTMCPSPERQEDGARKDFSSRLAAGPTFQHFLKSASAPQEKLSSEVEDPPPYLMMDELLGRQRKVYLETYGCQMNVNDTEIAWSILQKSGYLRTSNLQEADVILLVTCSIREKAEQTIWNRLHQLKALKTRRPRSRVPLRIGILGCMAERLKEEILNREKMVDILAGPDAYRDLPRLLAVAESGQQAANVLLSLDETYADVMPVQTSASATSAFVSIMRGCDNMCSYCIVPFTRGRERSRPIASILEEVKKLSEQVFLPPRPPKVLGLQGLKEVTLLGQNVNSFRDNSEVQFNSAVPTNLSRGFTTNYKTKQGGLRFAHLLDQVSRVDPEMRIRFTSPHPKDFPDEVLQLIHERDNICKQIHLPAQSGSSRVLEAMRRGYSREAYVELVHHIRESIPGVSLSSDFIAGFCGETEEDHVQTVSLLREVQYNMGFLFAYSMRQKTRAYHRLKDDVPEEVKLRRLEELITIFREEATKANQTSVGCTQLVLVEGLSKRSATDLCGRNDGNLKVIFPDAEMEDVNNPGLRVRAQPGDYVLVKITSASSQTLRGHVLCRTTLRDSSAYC
inactive: [1] 0.014 | [2] -0.04 | [3] 0.002 | [4] 0.05 | [5] -0.065 | [6] -0.007 | [7] -0.035 | [8] 0.066 | [9] -0.166 | [10] -0.005 | [11] -0.119 | [12] -0.064 | [13] 0.071 | [14] 0.033 | [15] 0.001 | [16] -0.086 | [17] -0.006 | [18] 0.036 | [19] -0.074
active: [20] -0.254
